High-throughput results from PubChem BioAssay.
The list is not random: actives were taken first. Their share in the collection is about 2.6%.
Cruzain noTriton: blocks cruzain activity in detergent-free assay; purified cruzain, Z-FR-AMC fluorescence, no detergent; Potency, µM, actives largely listed as inhibitors; hit rate 2.3% among 200,000; AID 1476; also: nearly all actives have a fitted effect of over 40% in size
Target sequence (P25779 123-467 limits assumed): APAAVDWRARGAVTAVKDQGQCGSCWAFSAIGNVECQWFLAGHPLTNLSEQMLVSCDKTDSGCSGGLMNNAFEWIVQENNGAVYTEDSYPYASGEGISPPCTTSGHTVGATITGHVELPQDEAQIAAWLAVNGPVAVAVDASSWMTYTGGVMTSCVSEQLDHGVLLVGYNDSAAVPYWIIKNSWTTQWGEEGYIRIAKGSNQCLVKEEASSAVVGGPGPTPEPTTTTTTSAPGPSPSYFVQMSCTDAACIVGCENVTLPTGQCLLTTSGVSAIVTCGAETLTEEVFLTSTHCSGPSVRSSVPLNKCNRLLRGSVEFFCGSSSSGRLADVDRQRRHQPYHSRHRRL
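Detergent-free condition (0.00005% Triton X-100) in acetate buffer pH 5.5 with DTT. 1.5 nM enzyme and compound were pre-mixed 15 min, then 2 uM Z-FR-AMC substrate added; reaction progress from fluorescence change between first and third reads (60 s).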
Cruzain Triton: blocks cruzain activity in presence of Triton detergent | P25779 | purified cruzain, Z-FR-AMC fluorescence, 0.01% Triton | Potency, µM, usual class: inhibitors | hit rate 0.43% among 200,000 | AID 1478; also: nearly all actives have a fitted effect of over 40% in size
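Cruzain (1.5 nM) preincubated 15 min at RT with compound in 100 mM sodium acetate pH 5.5, 5 mM DTT, 0.01% Triton X-100. Reaction started with 2 uM Z-FR-AMC; AMC fluorescence (ex 360/em 450 nm) change over 60 s gave rate.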
Hits are given with their value; . = inactive; ? = inconclusive. Calls follow the shape of the dose curve; as a rule, active = well fitted curve in the direction sought with a large enough effect; inconclusive = small, poorly fitted or top-dose-only effect, or another doubt; inactive = no such curve, though single readings can be large; an effect the other way counts as inactive or inconclusive.

SMILES	Cruzain noTriton	Cruzain Triton
NCCn1c(=O)c(CCc2ccccc2)nc2cncnc21	.	.
O=C(NCCc1c[nH]c2ccccc12)C(=O)NCC1OCCCN1S(=O)(=O)c1ccccc1 (stereo unspecified)	25µM	.
Cc1ccc(F)cc1NCC(=O)Nc1ccc(Br)cc1	.	.
COc1ccc2c(c1)c(=O)c(S(=O)(=O)c1ccc(Cl)cc1)cn2Cc1cc(C)ccc1C	10µM	.
O=[N+]([O-])c1cc(S(=O)(=O)c2ccc(N3CCCCC3)c([N+](=O)[O-])c2)ccc1N1CCCCC1	7.9µM	.
COc1ccccc1N/C(N)=N/c1nc(CSc2ccc(C)cc2)cc(=O)[nH]1	?	.
COc1cccc(OCCn2cc(/C=N/NC(=O)c3ccncc3)c3ccccc32)c1	?	.
CCOC(=O)c1cc2c(=O)n3ccccc3nc2n(CC2CCCO2)c1=NC(=O)c1cc(C)cc(C)c1 (stereo unspecified)	.	.
O=[N+]([O-])c1cccc(S(=O)(=O)c2ccc(N3CCCCC3)c([N+](=O)[O-])c2)c1	?	.
O=C(N/N=C/c1cccc(Oc2ccc([N+](=O)[O-])cc2[N+](=O)[O-])c1)c1cncc(Br)c1	25µM	.
COC(=O)N1CCC2(CCN(C(=O)Nc3ccc(OC)cc3)CC2)CC1	.	.
CCOc1ccc(Nc2nc(C)c(NC(=O)c3cccc(F)c3)c(Nc3ccc(OCC)cc3)n2)cc1	.	.
NS(=O)(=O)c1ccc(CCN2C(=O)/C(=C\c3ccc(Cl)cc3)SC2=S)cc1	25.1µM	.
C=CCn1c(SCC(=O)N2CCCC2)nc2scc(-c3cccs3)c2c1=O	.	.
Cc1nn(-c2ccc(S(=O)(=O)O)cc2)c(O)c1N=Nc1ccc(-c2ccc(N=Nc3ccc4c(S(=O)(=O)O)cc(S(=O)(=O)O)c(N)c4c3O)c(O)c2)cc1O.[Cu].[Cu]	.	.
COc1ccc(-c2cccc(-c3cc(=O)oc4cc5c(cc34)OCO5)c2)cc1	?	.
O=C(COc1ccc2ccccc2c1)NNC(=O)Cc1ccccc1	.	.
COc1ccc(CC(=O)Nc2nc(-c3cccc([N+](=O)[O-])c3)cs2)cc1	20µM	.
CCOc1ccc(/C=C/C(=O)c2ccc(-c3ccccc3)cc2)cc1	.	.
COc1ccc(-c2nnc(NC(=O)c3ccc(S(=O)(=O)N4CCc5ccccc5C4)cc3)o2)cc1	.	.
Cc1sc(NC(=O)c2cc(-c3ccccc3)nc3ccccc23)c(C(N)=O)c1C	.	.
Cc1ccc(OCC(=O)Nc2ccc3nn(-c4ccc(C)cc4)nc3c2)cc1	.	.
O=C(CSc1ccccc1)Nc1nnc(COc2ccc(Cl)cc2)s1	.	.
CCOC(=O)N1CCc2c(sc3c2c(=O)n(Cc2ccccc2)c(=O)n3Cc2cccc(Cl)c2)C1	7.9µM	.
COc1ccc(-c2nc(SCC(=O)NC3CCCC3)c(-c3ccc(C)cc3)[nH]2)cc1OC	?	.
SMILES	Cruzain noTriton	Cruzain Triton
O=C(Nc1ccccc1)c1ccc(NCC2CCCO2)c([N+](=O)[O-])c1 (stereo unspecified)	.	.
Cc1ccc(-n2nnnc2SCC(=O)c2cc(C)n(CC3CCCO3)c2C)cc1 (stereo unspecified)	.	.
O=C(Nc1ccc(Cl)cc1)Nc1nc(-c2sccc2Br)cs1	10µM	.
CCCCOC(=O)c1ccc(NC(=O)c2cc3c(=O)n4cccc(C)c4nc3n2C)cc1	.	.
COc1ccc(-c2noc(CSc3nc4sc(C)c(C)c4c(=O)n3-c3ccccc3)n2)cc1	7.9µM	.
Cc1cc(C(=O)COc2ccc(-c3nnco3)cc2)c(C)n1Cc1ccccc1	16µM	.
CCOC(=O)c1c(NC(=O)c2cc3n(n2)C(C(F)(F)F)CC(c2cccs2)N3)sc(C)c1C (stereo unspecified)	6.3µM	.
O=C(NCCc1ccccc1)/C(=C\c1ccc([N+](=O)[O-])cc1)NC(=O)c1ccc(Br)cc1	6.3µM	.
Cc1cccc(C2=NN(c3ccccc3)[C@@H](C(=O)N3CCOC3=O)[C@@H]2c2ccc([N+](=O)[O-])cc2)c1	?	.
Cc1onc(-c2c(Cl)cccc2Cl)c1C(=O)NC(=S)Nc1sc2c(c1C(N)=O)CCC(C)C2 (stereo unspecified)	4µM	.
COc1cc2c(cc1NC(=O)CSc1nc3ccccc3[nH]1)oc1ccccc12	25.1µM	.
COc1ccc(CNS(=O)(=O)c2cnc(N)nc2)cc1	.	.
O=C(Nc1nonc1-c1ccc(Cl)cc1)c1ccccc1F	.	.
O=C(c1cccc([N+](=O)[O-])c1)N1CCN(c2ccc(Cl)cc2)CC1	.	.
C(=N\Nc1nc(-c2ccccc2)cs1)/c1ccco1	?	.
O=Cc1cn(Cc2ccc([N+](=O)[O-])cc2)c2ccccc12	?	.
CN(c1ccccc1)S(=O)(=O)c1ccc(NC(=S)NC(=O)C2CC2)cc1	.	.
Cc1c(N=C=O)cccc1N=C=O	.	.
O=c1c2ccccc2nc2n1CCC2	12.6µM	?
COc1ccccc1CNC(=O)Cc1c(C)c2cc3c(C)coc3c(C)c2oc1=O	.	.
O=C(NCc1cccc(F)c1)c1ccc(N2C(=O)Cn3c(cc4sccc43)C2=O)cc1	25µM	.
CC1CCN(S(=O)(=O)c2ccc3nc(Nc4cccc(C(F)(F)F)c4)ccc3c2)CC1	?	.
CCOC(=O)N1CCc2c(sc3c2c(=O)n(-c2ccc(Cl)cc2)c(=O)n3Cc2cccc(OC)c2)C1	.	.
CC(=O)Nc1ccc(NC(=O)c2cc3sccc3n2Cc2ccc(Cl)cc2)cc1	?	.
CCOc1ccc(CNc2cc(C)nc3nc(-c4cccc(C)c4)nn23)cc1OC	?	.
SMILES	Cruzain noTriton	Cruzain Triton
Cc1ccc(C(C)C)c(OCC(=O)Nc2ccc(C(=O)OC3CCCCC3)cc2)c1	.	.
CN(C)c1ccc(Nc2ncnc3sc4c(c23)CCCC4)cc1	.	.
CCOC(=O)c1sc2ccccc2c1S(=O)(=O)N1CCN(c2cccc(C)c2C)CC1	13µM	.
O=c1c(O)cc(C2Oc3cc(O)cc(O)c3CC2O)cc2c(C3Oc4cc(O)cc(O)c4CC3O)cc(O)c(O)c12 (stereo unspecified)	.	25µM
Cc1cccc(N2CCN(C(=O)C3CCN(C(=O)c4cc5sccc5n4C)CC3)CC2)c1C	?	.
CC1CCC(NC(=O)c2ccc3c(c2)N(Cc2cccc(F)c2)C(=O)c2ccccc2S3)CC1 (stereo unspecified)	?	.
COC(=O)c1ccc(/C=N/Nc2nc(-c3ccccc3)cs2)cc1	12.6µM	.
CCOc1ccccc1NC(=O)C1=C(C)Nc2ncnn2C1c1sccc1C (stereo unspecified)	.	.
CC1CCN(S(=O)(=O)c2ccc(S(=O)(=O)NCc3ccccc3)cc2)CC1	15.8µM	.
COc1ccc(CNC(=O)c2ccc(-c3nc(CSc4ccc(C)cc4)c(C)o3)cc2)cc1OC	?	.
Cc1cc(F)ccc1NC(=O)CCS(=O)(=O)c1cc2c3c(c1)CCN3C(=O)CC2	.	.
CCN1CCN(C(=O)c2cnn(-c3ccc(F)cc3)c2-n2cccc2)CC1	.	.
CC1=NN(c2nc(-c3ccccc3)cs2)C(=O)C1	.	.
Cc1ccc(-c2nnc3ccccc3c2C(=O)Nc2ccccc2F)cc1	25µM	.
COc1ccc(OC)c2sc(NC(=O)c3ccc(Cl)s3)nc12	.	.
Cc1ccc(C(=O)N2CCc3cc(CNC(=O)COc4ccccc4)ccc32)cc1	.	.
Cc1cc(C(=O)COC(=O)Cc2n[nH]c(=O)c3ccccc23)c(C)n1-c1ccc2c(c1)OCCO2	16µM	.
